The text below walks through data of PubChem BioAssay.

For assay [1], the system named is PRMT1 (protein arginine N-methyltransferase 1). Nature of the assay: PRMT1 binders on small-molecule microarrays, primary screen, biochemical, small-molecule microarray, 635 nm fluorescence (AID 1088).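 Also: binding of Prmt1 protein to compounds spotted on small-molecule microarray slides.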 As to conditions: small-molecule microarray binding, higher = more signal.
A short description of assay [2]: yeast growth modulation, basal conditions, primary screen, YJM789 clinical isolate, OD600, 24 h (AID 1089).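 Also: growth of clinical yeast isolate S. cerevisiae YJM 789 seeded 1000 cells per well; test concentration not given here.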 As to conditions: S. cerevisiae YJM789 growth, higher = more signal, called active from +8 up or from −8 down.
A short description of assay [3]: fission yeast growth modulation, primary screen, strain 972, OD600, 24 h, no modulator (AID 1090).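 Also: basal condition with compound alone and no growth modifier present; test concentration not given here.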 As to conditions: S. pombe 972 growth, higher = more signal, called active from +8 up or from −8 down.
Assay [4] is described as follows: S. cerevisiae growth modulation with rapamycin, primary screen, strain BY4716, OD600, 96 h (AID 1091). Also: test concentration not given here. As to conditions: higher = more signal, called active from +8 up or from −8 down.
Assay [5] addresses Torsin-1A-interacting protein 2 (Homo sapiens) (UniProt Q8NFQ8). Nature of the assay: LULL1 binders on small-molecule microarray, primary screen, cell lysate, human LULL1 lysate, 635/667 nm fluorescence (AID 1092).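 Also: probe is lysate of COS7 cells overexpressing human LULL1; score merges per-feature 667 nm fluorescence with signal-to-noise.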 As to conditions: hLULL1 lysate binding, 635 nm fluorescence, higher = more signal.
The nature of assay [6]: E. coli growth modulation, two-sided OD650, primary screen, E. coli filamentation project, strain DRC41, 24 h (AID 1093).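 Also: MC1000 strain lacking acrAB efflux and sulA so SOS filamentation is blocked; test concentration not given here.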 As to conditions: OD650, 24 h, higher = more signal, called active from +8 up or from −8 down.
The nature of assay [7]: small-molecule microarray binders of probe aLefty2, primary screen, biochemical, biotinylated probe, 635/667 nm fluorescence (AID 1094).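 Also: score merges spot fluorescence near 667 nm with spot signal-to-noise ratio.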 As to conditions: higher = more signal.
For assay [8], the system named is Noggin (protein binding on small-molecule microarray). As to the kind of experiment: Noggin binders on small-molecule microarray, primary screen, biochemical, 635/667 nm fluorescence (AID 1095).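 Also: score merges 667 nm feature fluorescence with signal to noise over triplicate slides.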 As to conditions: 635 nm fluorescence, higher = more signal.
Assay [9] deals with Neurogenic locus notch homolog protein 3 (Homo sapiens) (UniProt Q9UM47). As to the kind of experiment: NOTCH3 binders on small-molecule microarray, primary screen, biochemical, 635/667 nm fluorescence (AID 1096). As to conditions: NOTCH3 binding, 635 nm fluorescence, higher = more signal.
Chain of Neurogenic locus notch homolog protein 3 (Homo sapiens) (Q9UM47 whole entry, looked up): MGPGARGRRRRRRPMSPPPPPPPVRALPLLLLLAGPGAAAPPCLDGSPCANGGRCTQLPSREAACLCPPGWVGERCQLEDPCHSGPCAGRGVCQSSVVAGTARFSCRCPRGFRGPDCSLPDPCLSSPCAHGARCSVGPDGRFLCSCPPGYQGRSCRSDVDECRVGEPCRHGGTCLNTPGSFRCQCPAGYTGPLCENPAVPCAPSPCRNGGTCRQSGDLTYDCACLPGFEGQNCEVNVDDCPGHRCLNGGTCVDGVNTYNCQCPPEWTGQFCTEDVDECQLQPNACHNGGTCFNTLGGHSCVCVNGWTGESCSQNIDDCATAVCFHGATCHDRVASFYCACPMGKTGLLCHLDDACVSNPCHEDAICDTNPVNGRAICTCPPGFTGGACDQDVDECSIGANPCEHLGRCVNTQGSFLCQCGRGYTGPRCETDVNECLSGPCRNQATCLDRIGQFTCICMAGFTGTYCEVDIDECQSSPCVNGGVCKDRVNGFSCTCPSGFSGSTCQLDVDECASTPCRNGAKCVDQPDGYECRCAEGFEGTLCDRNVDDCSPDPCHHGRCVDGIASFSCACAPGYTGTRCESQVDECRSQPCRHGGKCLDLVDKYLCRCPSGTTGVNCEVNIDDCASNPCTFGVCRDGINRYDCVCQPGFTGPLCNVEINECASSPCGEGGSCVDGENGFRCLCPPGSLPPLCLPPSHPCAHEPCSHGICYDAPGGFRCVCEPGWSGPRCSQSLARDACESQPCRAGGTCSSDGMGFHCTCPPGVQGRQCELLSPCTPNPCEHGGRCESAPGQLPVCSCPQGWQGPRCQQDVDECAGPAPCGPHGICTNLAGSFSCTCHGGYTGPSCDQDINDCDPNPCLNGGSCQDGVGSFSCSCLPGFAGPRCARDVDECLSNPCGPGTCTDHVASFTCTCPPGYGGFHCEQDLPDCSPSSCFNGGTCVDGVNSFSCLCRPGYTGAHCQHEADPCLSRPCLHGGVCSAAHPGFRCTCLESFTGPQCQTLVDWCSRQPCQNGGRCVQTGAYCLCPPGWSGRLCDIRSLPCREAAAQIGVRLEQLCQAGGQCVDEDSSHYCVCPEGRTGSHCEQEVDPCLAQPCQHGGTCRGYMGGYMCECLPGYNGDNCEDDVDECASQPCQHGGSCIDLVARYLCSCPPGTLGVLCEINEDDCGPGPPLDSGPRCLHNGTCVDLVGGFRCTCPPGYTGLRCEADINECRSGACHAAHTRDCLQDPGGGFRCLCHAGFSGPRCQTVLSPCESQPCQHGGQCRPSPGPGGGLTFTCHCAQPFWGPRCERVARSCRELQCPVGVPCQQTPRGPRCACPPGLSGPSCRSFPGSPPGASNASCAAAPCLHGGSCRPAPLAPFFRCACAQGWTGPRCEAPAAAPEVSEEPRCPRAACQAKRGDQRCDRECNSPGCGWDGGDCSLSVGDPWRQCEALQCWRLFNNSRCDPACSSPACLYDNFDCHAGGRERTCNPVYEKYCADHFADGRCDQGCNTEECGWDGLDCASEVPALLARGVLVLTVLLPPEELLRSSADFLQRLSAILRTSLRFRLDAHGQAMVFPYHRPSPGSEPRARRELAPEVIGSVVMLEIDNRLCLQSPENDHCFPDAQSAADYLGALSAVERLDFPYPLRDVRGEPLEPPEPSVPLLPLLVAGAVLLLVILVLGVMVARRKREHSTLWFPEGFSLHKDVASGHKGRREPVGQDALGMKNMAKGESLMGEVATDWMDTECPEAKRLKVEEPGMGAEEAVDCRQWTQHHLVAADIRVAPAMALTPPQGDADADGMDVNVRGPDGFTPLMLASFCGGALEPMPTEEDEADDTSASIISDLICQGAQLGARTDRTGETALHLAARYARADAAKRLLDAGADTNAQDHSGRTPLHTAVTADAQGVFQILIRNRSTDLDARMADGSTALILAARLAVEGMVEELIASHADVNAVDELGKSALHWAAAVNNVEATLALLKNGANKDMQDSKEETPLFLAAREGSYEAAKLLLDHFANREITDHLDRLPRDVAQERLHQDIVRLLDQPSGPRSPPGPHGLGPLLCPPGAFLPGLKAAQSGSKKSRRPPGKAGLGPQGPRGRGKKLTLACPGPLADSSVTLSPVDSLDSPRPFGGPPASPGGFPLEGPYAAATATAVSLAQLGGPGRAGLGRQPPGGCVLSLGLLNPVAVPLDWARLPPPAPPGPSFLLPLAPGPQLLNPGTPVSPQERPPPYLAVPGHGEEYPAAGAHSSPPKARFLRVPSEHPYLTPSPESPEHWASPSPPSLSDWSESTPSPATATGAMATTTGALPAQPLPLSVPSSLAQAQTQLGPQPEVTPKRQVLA
Assay [10] can be described thus: small-molecule microarray binders of probe aEGFR, primary screen, biochemical, biotinylated probe, 635/667 nm fluorescence (AID 1097).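 Also: probe is a biotinylated anti-EGFR antibody binding compounds printed on slides; score combines fluorescence near 667 nm and signal to noise of each spot.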 As to conditions: higher = more signal.

Activity calls are given as the source filed them.

Chain of Torsin-1A-interacting protein 2 (Homo sapiens) (Q8NFQ8 whole entry, looked up): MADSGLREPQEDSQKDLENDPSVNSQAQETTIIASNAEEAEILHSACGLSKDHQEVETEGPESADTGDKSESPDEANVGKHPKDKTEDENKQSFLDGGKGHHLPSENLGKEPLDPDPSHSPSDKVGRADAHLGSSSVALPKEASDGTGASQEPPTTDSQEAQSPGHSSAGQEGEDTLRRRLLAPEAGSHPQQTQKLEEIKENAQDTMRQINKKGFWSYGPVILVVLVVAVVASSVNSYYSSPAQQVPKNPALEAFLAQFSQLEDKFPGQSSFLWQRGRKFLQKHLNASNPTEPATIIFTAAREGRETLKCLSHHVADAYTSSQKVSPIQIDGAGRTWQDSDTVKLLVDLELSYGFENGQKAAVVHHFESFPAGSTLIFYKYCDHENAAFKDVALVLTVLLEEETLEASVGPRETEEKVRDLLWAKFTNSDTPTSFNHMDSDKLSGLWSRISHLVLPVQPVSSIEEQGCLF

As for `CCCCC(O)C1C=CC2C(=O)N(C)C(=O)C2N1N1CCCCC1` (stereo not given), the composite z-score in assay [1] came to 0.506; in assay [5], 2.84; in assay [7], 0.365; in [8], 0.277; in assay [9] it was 0.967; in assay [10], 0.197. For the same compound, the z-score is 0.882 (inactive) in [2], 1.05 (inactive) in [3], 1.97 (inactive) in [4] and -1.1 (inactive) in assay [6].
Regarding `CCCC[C@H]1C[C@@H]1[C@@H]1N(P(=O)(c2ccccc2)c2ccccc2)C[C@@](O)(c2ccccc2)CC12CC2`, the composite z-score in assay [1] was 0.761; in [5], 3.06; in assay [7], 0.356; in assay [8], -0.695; in [9], -0.317; in assay [10], 0.0144. Further, the z-score was -0.841 (inactive) in [2], -7.02 (inactive) in assay [3], 32.9 (active) in assay [4] and -0.931 (inactive) in [6].
On to `COc1ccc(NN2C(C(O)c3ccc(N(C)C)cc3)C=CC3C(=O)N(C4CCCCC4)C(=O)C32)cc1` (stereo not given), for which the composite z-score is 1.51 in assay [1]; 2.91 in [5]; 0.329 in assay [7]; 0.134 in assay [8]; 1.09 in assay [9]; 0.174 in [10]. Besides, the z-score was -0.229 (inactive) in assay [2], 0.594 (inactive) in assay [3], 0.687 (inactive) in assay [4] and -0.386 (inactive) in [6].
For the compound `COc1ccc(CCNC(=O)[C@@]2(c3ccc([N+](=O)[O-])cc3)CC(=O)N(CC34CC5CC(CC(C5)C3)C4)[C@@H]2c2ccc(CO)cc2I)cc1`, the composite z-score is 1.54 in assay [1]; 2.83 in [5]; -0.387 in assay [7]; 1.52 in assay [8]; 1.1 in [9]; -0.151 in assay [10]. The z-score in assay [2] was 0.484 (inactive); in [3], 0.369 (inactive); in [4] it was 6.17 (inactive); in assay [6], 0.376 (inactive).
As for `C=CC[C@]1(C(=O)N2CCOCC2)N=C(c2ccc(OCCCO)cc2)O[C@H]1c1ccccc1N=[N+]=[N-]`, the composite z-score in assay [1] was 1.54; in assay [5], 3.45; in assay [7], 0.405; in assay [8], 0.752; in assay [9], 1.11; in assay [10], -0.0406. Moreover, the z-score in assay [2] is -0.0233 (inactive); in assay [3], -1.22 (inactive); in [4], 0.206 (inactive); in [6], 0.734 (inactive).
For `CC(C)C(=C=CC[C@H](O)c1ccc(CO)o1)CCO`, the composite z-score in assay [1] was 1.52; in assay [5] it was 1.51; in [7] it was -0.28; in [8], 0.679; in assay [9], 0.787; in assay [10], -0.14. Besides, the z-score in [2] was -0.0662 (inactive); in assay [3] it was -0.697 (inactive); in [4] it was -0.536 (inactive); in assay [6] it was -0.253 (inactive).
Take `COc1ccc([Si](C)(C)[C@H]2[C@H](CCn3cc([C@H](O)c4ccccc4)nn3)O[C@@]3(C(=O)N(C)c4ccccc43)[C@@H]2C)cc1`: the composite z-score is -0.133 in [1]; 0.446 in assay [5]; -0.0317 in assay [7]; 0.176 in [8]; 0.133 in assay [9]; -0.171 in assay [10]. For the same compound, the z-score is -2.61 (inactive) in [2], 0.644 (inactive) in assay [3], -0.254 (inactive) in assay [4] and 0.271 (inactive) in assay [6].
For the compound `CCCCCCCCCCC(O)C1C=CC2C(=O)NC(=O)C2N1Nc1ccc(Cl)cc1Cl` (stereo not given), the composite z-score in assay [1] was 0.355; in assay [5] it was 1.8; in assay [7], -0.0769; in [8], -0.729; in assay [9], 0.102; in assay [10], -0.137. The z-score was 1.52 (inactive) in assay [2], -0.451 (inactive) in assay [3], 0.309 (inactive) in assay [4] and -2.39 (inactive) in [6].
For the compound `COC(=O)[C@@]1(Cc2ccc(OC)cc2)[C@H]2c3cc(C(=O)N(C)C)n(Cc4ccc(C(F)(F)F)nc4)c3C[C@H]2CN1C(=O)c1ccccc1`, the composite z-score in assay [1] was -1.54; in assay [5], 2.17; in assay [7], 0.498; in [8], 0.243; in [9] it was -0.055; in assay [10], 0.338. Also, the z-score in [2] is 0.643 (inactive); in assay [3], 1.7 (inactive); in [4], 0.473 (inactive); in assay [6], 0.379 (inactive).
Regarding `CO[C@H]1O[C@H](CO)[C@@H](OC(=O)Nc2ccccc2)[C@@H]2OC(=O)[C@@H](Cc3ccc4ccccc4c3)C/C=C/C[C@H](Cc3ccc4ccccc4c3)C(=O)O[C@@H]12`, the composite z-score was 1.47 in assay [1]; 2.35 in assay [5]; -0.0403 in assay [7]; 0.369 in [8]; 0.977 in [9]; -0.0449 in assay [10]. Besides, the z-score is -1.38 (inactive) in assay [2], -1.57 (inactive) in [3], 1.55 (inactive) in [4] and 2.64 (inactive) in [6].
Consider `COc1cc(CO)cc(I)c1O[C@H]1C=C(C(=O)NCCO)C[C@@H](N(C(=O)c2cc3ccccc3oc2=O)C2CCCCCC2)[C@@H]1O`, for which the composite z-score in assay [1] is -0.446; in assay [5], -0.188; in assay [7], -0.198; in [8], 0.437; in assay [9], 0.383; in assay [10], -0.207. Further, the z-score in assay [2] was -0.13 (inactive); in assay [3] it was -1.59 (inactive); in [4] it was -1.26 (inactive); in assay [6], 1.86 (inactive).
Turning to `C=CC1c2cc(O)c(OC)cc2CCN1Cc1cccc(OC(F)(F)F)c1` (stereo not given), the composite z-score in assay [1] is 1.22; in assay [5], 3.88; in assay [7], -0.129; in assay [8], -0.0799; in assay [9], -0.344; in assay [10], -0.125. Besides, the z-score in [2] is -26 (active); in [3], -20.2 (active); in assay [4], -3.13 (inactive); in assay [6] it was 0.148 (inactive).
Take `O=C(NC1CC1)[C@@H]1c2ccccc2C(=O)N(C2Cc3ccccc3C2)[C@H]1c1ccc(CO)cc1`: the composite z-score is 1.44 in assay [1]; 3.1 in assay [5]; -0.0441 in assay [7]; 0.976 in assay [8]; 0.722 in assay [9]; -0.16 in [10]. Besides, the z-score in assay [2] is -0.0411 (inactive); in assay [3] it was 0.682 (inactive); in assay [4], -0.514 (inactive); in assay [6] it was 0.628 (inactive).
On to `CN(C)CCCCCCNC(=O)[C@@H]1C[C@@H]2C(=O)N[C@@H](CCCC[N+](C)(C)C)C(=O)N2[C@@H]1c1ccc(O)cc1`, for which the composite z-score was 0.821 in [1]; 0.219 in assay [5]; -0.0907 in [7]; 0.576 in assay [8]; 0.0475 in [9]; -0.221 in assay [10]. Further, the z-score in [2] was -0.581 (inactive); in assay [3], -0.689 (inactive); in assay [4], -0.414 (inactive); in assay [6] it was -0.227 (inactive).
